Unmarked numbers belong to inactive results. The rule behind the calls is not given here.

This test deals with Pantothenate synthetase (Mycobacterium tuberculosis (strain ATCC 25618 / H37Rv)) (UniProt P9WIL5). Description: Recombinant Mtb pantothenate synthetase (PanC) inhibitors, coupled enzyme, confirmatory (AID 375).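 Note: 0% = full reaction with vehicle and 100% = no enzyme background.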 The conditions noted are these: coupled enzyme assay; at 10 µM, hits give high values.
Chain of Pantothenate synthetase (Mycobacterium tuberculosis (strain ATCC 25618 / H37Rv)) (P9WIL5 whole entry, looked up): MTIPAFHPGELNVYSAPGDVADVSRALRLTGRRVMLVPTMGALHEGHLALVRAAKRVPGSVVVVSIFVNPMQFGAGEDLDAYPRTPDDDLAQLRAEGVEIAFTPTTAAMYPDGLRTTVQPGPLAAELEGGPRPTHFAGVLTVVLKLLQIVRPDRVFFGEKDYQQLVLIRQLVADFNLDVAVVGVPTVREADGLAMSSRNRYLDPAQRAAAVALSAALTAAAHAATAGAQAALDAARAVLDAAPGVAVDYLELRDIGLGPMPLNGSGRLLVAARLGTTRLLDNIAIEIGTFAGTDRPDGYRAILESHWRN
Usually inhibition stands for the share of the control response that was lost under treatment. Take `COc1ccc(CCNS(=O)(=O)c2ccc3oc(C(=O)O)c(C)c3c2)cc1OC`: the inhibition was 0%.

Consider `Cc1nc2ncnn2c(C)c1CCC(=O)NCCCN1CCN(c2cccc(Cl)c2)CC1`, for which the inhibition is 0%.

For `CC1CN(C2CCCCC2)c2nc3c(c(=O)[nH]c(=O)n3C)n2C1` (stereo not given), the inhibition was 2%. Take `N#CC1(c2ccccc2)CCC(=NO)CC1` (stereo not given): the inhibition is 0%. With `CCOC(=O)c1nnc2cc(-c3ccc(Br)cc3)nn2c1C`, the inhibition is 0%. As for `COCCn1nnnc1C(c1cc2cc(OC)ccc2[nH]c1=O)N1CCC(Cc2ccccc2)CC1` (stereo not given), the inhibition is 3%. Next, `COc1ccc(-n2ncc3c(N4CCN(c5cccc(C)c5C)CC4)ncnc32)cc1`: 0%.

For `COc1cccc(OC)c1OCCCSc1nc(C)cc(=O)[nH]1`, the inhibition is 0%. Next, `Cc1nnc(C)c2c(C)n(-c3ccc(Br)cc3)c(C)c12`: 0%; `Cc1cccc(N(C)C(=O)c2coc(=O)c3ccccc23)c1`: 0%; `Cc1noc(C)c1CSc1nnc2n(-c3ccccc3)c(=O)c3ccccc3n12`: 0%.

In the case of `CC(=O)Nc1ccc(S(=O)(=O)NCC2CCC(C(=O)NCCCN3CCCC3=O)CC2)cc1` (stereo not given), the inhibition is 0%. On to `COC(=O)c1ccc(C)c(NS(=O)(=O)c2ccc3c(c2)OCCO3)c1`, for which the inhibition is 0%. Take `O=S(=O)(Nc1cccnc1)c1ccc2c(c1)OCCO2`: the inhibition was 1%.

As for `O=C1CC(C(=O)Nc2ccc(Br)cc2)C2(CCCC2)O1` (stereo not given), the inhibition was 1%. As for `C/C=C/COC(=O)c1[nH]c2c(c1C)C(=O)CC(c1ccc(N(C)C)cc1)C2` (stereo not given), the figure is 1%. As for `CCc1cc2c(CN3CCN(CCO)CC3)cc(=O)oc2cc1O`, the figure is 0%. Take `Cc1ccc(N2CC(C(=O)Nc3ccc4c(c3)OCO4)CC2=O)cc1` (stereo not given): the inhibition was 6%. `CCC(C)NC(=O)c1cn(CC)c2ccc(S(=O)(=O)N(C)C)cc2c1=O` (stereo not given): the inhibition was 0%.

As for `CC1CCCCC1NC(=O)CCCc1nc2ccccc2c(=O)[nH]1` (stereo not given), the inhibition was 0%. Next, `CCOC(=O)c1[nH]c(CSc2nnc(-c3ccncc3)n2CCOC)c(C(=O)OCC)c1C`: 3%. Consider `CCCSc1nnc2nc3c(nn12)c1ccccc1n3C`, for which the inhibition is 0%.

On to `O=c1[nH]c2ccccc2n1CCCN1CCN(C(c2ccccc2)c2ccccc2)CC1`, for which the inhibition is 1%. As for `COc1ccc(-n2c(Cc3cccn3C)nnc2SCC(=O)Nc2cccc(OC)c2)cc1`, the figure is 2%. Consider `CCOc1ccc2cc(C#N)c(SCC(=O)N3CCOCC3)nc2c1`, for which the inhibition was 0%. For the compound `COCCn1c(CN2CCN(c3cccc(Cl)c3)CC2)nc2c1c(=O)n(C)c(=O)n2C`, the inhibition is 0%. Next, `O=C(Cn1c(=O)oc2ccccc21)N1CCN(c2ccccc2)CC1`: 0%; `O=C(O)c1cc(=O)c2c(OCC(O)COc3cccc4oc(C(=O)O)cc(=O)c34)cccc2o1`: 1%; `Cc1cccc(CCNC(=O)C2CCCN(S(=O)(=O)c3cnc[nH]3)C2)c1` (stereo not given): 5%. As for `CCN(CC)CCn1c2ccccc2c2nc(C)sc21`, the figure is 1%; as for `COc1ccc(Cc2nc(-c3ccc(NC(=O)c4cccnc4)cc3)no2)cc1`, 0%; as for `Cc1ccc(SCCNS(=O)(=O)c2ccc(F)cc2)cc1`, 1%. Next, `O=C(CCN1C(=O)c2ccccc2C1=O)N1CCN(C(=O)c2ccccc2)CC1`: 0%; `Cc1cc(C)c(NC(=O)C2CCCN2CCO)c(C)c1` (stereo not given): 0%. As to `CCCCOc1ccc(OCCCN2CCOCC2)cc1`, the inhibition was 2%. Next, `Cc1c(=O)n(OCc2ccccn2)c2ccccc2[n+]1[O-]`: 0%; `CS(=O)(=O)Nc1ccc(S(=O)(=O)Nc2nccs2)cc1`: 0%.

Consider `CC1(C)CC(=O)C(C=NCCc2ccc(S(N)(=O)=O)cc2)=C(O)C1`, for which the inhibition was 0%.

Consider `Cn1c(=O)oc2cc(S(=O)(=O)N3CCN(c4ccccn4)CC3)ccc21`, for which the inhibition is 0%.

On to `CCOC(=O)c1cccc(NC(=O)CSc2nnc(-c3cccnc3)n2CC)c1`, for which the inhibition was 0%.

The values are drawn from PubChem BioAssay.
